Experimental data reported in PubChem BioAssay AID2058 (Sanford-Burnham Center for Chemical Genomics, 2009).
About 150 (0.052%) of roughly 290,000 compounds were called active. The sample holds actives, similar compounds and a random draw of the others, so the mix is not that of the screen. Potency and affinity values are given separately. Values without a mark were called inactive.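 How the source made its calls: active means inhibition of at least 50% with at least 30 cells and total cytoplasm GFP at most 10,000,000; inconclusive means under 30 cells or total GFP of 10,000,000 plus; inactive means the rest.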

molecular target: G-protein coupled receptor 35 (Homo sapiens) (UniProt Q9HC97); test: inhibition of zaprinast-stimulated GPR35 beta-arrestin translocation – imaging, U2OS, beta-arrestin-GFP, zaprinast agonist, primary screen (AID 2058); settings: zaprinast antagonism, at 10 µM, active compounds read high
Sequence (Q9HC97 whole entry, looked up): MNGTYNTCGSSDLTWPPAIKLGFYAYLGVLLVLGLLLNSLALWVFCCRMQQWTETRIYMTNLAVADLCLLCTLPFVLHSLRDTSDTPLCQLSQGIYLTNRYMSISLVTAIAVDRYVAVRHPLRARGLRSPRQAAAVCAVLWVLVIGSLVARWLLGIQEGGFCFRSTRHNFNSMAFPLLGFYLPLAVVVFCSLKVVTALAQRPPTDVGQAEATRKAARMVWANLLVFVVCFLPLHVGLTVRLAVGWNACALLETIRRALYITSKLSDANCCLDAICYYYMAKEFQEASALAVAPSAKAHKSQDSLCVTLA

Structure (SMILES)	inhibition
CS(=O)(=O)c1ccc(NCCc2ccc(S(N)(=O)=O)cc2)c([N+](=O)[O-])c1	-3.1%
C=CCSc1n[nH]c(-c2cccs2)n1	13.6%
Cc1ccsc1-c1nc(C(N)=O)c2[nH]c(=O)n(-c3ccc(Cl)cc3)c2n1	-1.2%
COc1cc(/C=C2/SC(=S)N(Cc3ccccc3)C2=O)ccc1O	-5.7%
Clc1ccc(Cn2ncc3c(N4CCCC4)ncnc32)cc1	-11.9%
CCOC(=O)N1CC=C2C(C#N)=C(N)C(C#N)(C#N)[C@H](c3ccsc3)[C@H]2C1	7.2%
C(/C=C/C=C/Nc1ccccc1)=Nc1ccccc1	90.5% (active)
Cc1[nH]c2ccccc2c1/C=C/c1nc2ccccc2c(=O)[nH]1	-11.7%
C=CCn1c(SCC(=O)N(C)C2CCS(=O)(=O)C2)nnc1-c1ccncc1 (stereo not drawn)	11.4%
C=CCN1C=CC(=CC=C(C#N)C#N)C=C1	29.6%
CC(C)(C)[C@H]1C=C(C(=O)NCc2nc3ccccc3[nH]2)O[C@@H](OCc2ccc(CO)cc2)C1	9.8%
O=C(CCS(=O)(=O)c1ccc(Br)cc1)NCCc1ccccc1	-8.4%
COC(=O)c1sc(NC(=O)CSc2nnc(Cn3nnc4ccccc43)n2C)nc1C	5.3%
N#CC1=C(N)C(C#N)(C#N)[C@H](c2cccnc2)[C@H]2CN(C(=O)OCc3ccccc3)CC=C12	0.1%
CCc1c(C)sc(NC(=O)c2ccco2)c1C(=O)N1CCOCC1	-15.5%
O=S(=O)(Nc1ccc(O)c(NS(=O)(=O)c2ccccc2)c1)c1ccccc1	-5.8%
Cc1ccc(Cn2ncc(Cl)c(Cl)c2=O)cc1	33.1%
Cc1c(C(=O)Nc2ccc3c(c2)OCCO3)sc2ncnc(N3CCCCC3C)c12 (stereo not drawn)	1.3%
CC(=O)Nc1ccc(S(=O)(=O)NCC2CCC(C(=O)NC(C)c3ccccc3)CC2)cc1 (stereo not drawn)	-1.8%
O=C(NC1CCCCCC1)C1CCCN(S(=O)(=O)c2cccs2)C1 (stereo not drawn)	-5.5%
CC1=C(C(=O)Nc2ccccc2C(=O)N2CCC(C)CC2)SCCO1	-12.3%
O=C(CCN1C(=O)/C(=C/c2cccs2)SC1=S)Nc1ccc(C(=O)O)c(O)c1	-2.6%
Cc1cc(=O)cc(C)n1-c1ccc(Cl)cc1	-8.7%
Cn1cc(/C=C/c2cc[n+](C)cc2)c2cc(F)ccc21	29.2%
COc1ccc(N=C2S/C(=C\c3ccc(OC(C)C(=O)O)c(OC)c3)C(=O)N2CCc2c[nH]c3ccccc23)cc1 (stereo not drawn)	-11.1%

Structure (SMILES)	inhibition
CC(C)c1ccc[n+](-c2nc([O-])sc2C=O)c1	-8.7%
C=CCN1C(=O)/C(=C/C=C2/N(CC)c3ccc(S(=O)(=O)N(C)C)cc3N2CC)SC1=S	9.4%
Cc1ccc2oc(C(=O)Nc3ccc(S(=O)(=O)Nc4ncccn4)cc3)c(C)c2c1	18.7%
Cc1ccc(OCCC(=O)NCCc2ccc(S(N)(=O)=O)cc2)cc1	21.9%
N#C/C(=C/c1ccc(N2CCOCC2)o1)c1ccc(Cl)cc1	-12.2%
CCN(CC)c1ccc(/C=C(\C#N)c2ccccn2)cc1	15.1%
COc1cc(C2C3CN(C)CC=C3C(C#N)=C(N)C2(C#N)C#N)ccc1OC(C)C (stereo not drawn)	16.1%
NNC(=O)c1oc2nc(-c3ccco3)cc(-c3ccco3)c2c1N	92.5% (active)
CCN1CC=C2C(C#N)=C(N)C(C#N)(C#N)[C@H](c3ccoc3)[C@H]2C1	67.4% (active)
Fc1cccc(Cl)c1CSc1ccc(-c2cccnc2)nn1	5.4%
CCOc1ccc(/C=N/NC(=O)Cc2csc(Nc3cccc(C(F)(F)F)c3)n2)c(OCC)c1	-0.3%
CN(C)/C=C1\SC(=S)N(c2ccc(F)cc2)C1=O	9.5%
C[C@@H]1CC=C[C@H]2[C@H]1C(=O)N(Cc1ccccc1)[C@H]2c1ccc(F)c(-c2ccc(N(C)C)cc2)c1	17.6%
O=C(Nc1ccccc1F)C1CCCN(S(=O)(=O)c2ccc(-n3cnnn3)cc2)C1 (stereo not drawn)	7.9%
CC1Cc2ccccc2N1C(=O)c1cccnc1 (stereo not drawn)	20.2%
COC(=O)c1ccc2c(c1)C(C)(C)C(/C=C/c1ccccc1O)=[N+]2C	18.9%
N#Cc1ccccc1NC(=O)CNc1ccccc1N1CCCCC1	19.6%
CCOc1ccc(CN2CCN(Cc3cccc4nonc34)CC2CCO)cc1 (stereo not drawn)	97.5% (active)
O=C(CCN1C(=O)/C(=C/c2ccc(Cl)cc2)SC1=S)Nc1ccc(C(=O)O)cc1	6.4%
COc1cc(/C=N/O)ccc1OCc1ccccc1Cl	-5.4%
COc1cc(/C=C(\C#N)c2nc3ccc(C)cc3[nH]2)c([N+](=O)[O-])cc1OC	2.2%
CCOc1ccccc1CN1CCN(Cc2cccc3nonc23)CC1CCO (stereo not drawn)	28.2%
O=C(NCC1CCCO1)c1cc2cc(Cl)ccc2[nH]1 (stereo not drawn)	2.4%
COc1cccc(/C=C2\SC(=S)N(CCC(=O)Nc3ccc(O)cc3)C2=O)c1	-4.8%
O=C(NC1CCCC1)C(c1ccccn1)N(C(=O)c1csnn1)c1ccccc1 (stereo not drawn)	13.8%

Structure (SMILES)	inhibition
O=C(CCCN1C(=O)/C(=C\c2cccs2)SC1=S)Nc1cccc(C(=O)O)c1	0.3%
O=S(=O)(Nc1cc2nc3ccccc3nc2n1Cc1ccccc1)c1ccc(Cl)cc1	85.4% (active)
CCOc1cccc(/C=C(/C#N)c2nc3ccccc3[nH]2)c1OCC(=O)O	-3.5%
CCOC(=O)CC1C(=O)NCCN1c1nc2c(C)cccn2c(=O)c1/C=C1\SC(=S)N(CC(C)C)C1=O (stereo not drawn)	58.9% (active)
Cc1cc(SCC(=O)N/N=C/c2ccc(C(=O)O)cc2)nc2ccccc12	1.1%
CC(NS(=O)(=O)OCC(Cl)(Cl)Cl)c1ccc(Br)cc1 (stereo not drawn)	2.8%
Cc1ccc(/C=C2/SC(=S)N(CCC(=O)N3CCN(c4ccccc4)CC3)C2=O)cc1	-11.1%
COC(=O)c1ccc(CSc2nc(C)nc3c2c(=O)n(C)c(=O)n3C)o1	-16.8%
COc1ccc(/C=C2/S/C(=N/N=C3\CC4CCC3(C)C4(C)C)NC2=O)cc1 (stereo not drawn)	1.4%
CCN1C(=O)/C(=C/C=C2/Sc3ccccc3N2CCO)SC1=S	-15.5%
COC(=O)c1cnn(-c2ccccc2)c1/C=N/NC(=S)Nc1ccccc1	35.2%
CN1CCc2c(sc3nc(NN)n(Cc4ccccc4)c(=O)c23)C1	12.8%
CC(C)C1=NN2C(=N)CC(=O)N=C2S1	-12.3%
Fc1ccc(-[n+]2nc(Nc3ccccc3)sc2-c2ccc(OCc3ccccc3)cc2)cc1	8.3%
COc1cccc(CN2CCN(Cc3cccc4nonc34)CC2CCO)c1 (stereo not drawn)	8.1%
CCc1ccc(/C=C2/SC(=S)N(CCC(=O)Nc3cccc(C(=O)O)c3)C2=O)cc1	-9.9%
CC(/C=C1\SC(=O)N(CC(=O)Nc2ccc(O)cc2)C1=O)=C\c1ccccc1	-6.3%
CC1=CC(=C(C#N)c2nc3ccccc3s2)C=C(C)N1CC1CCCO1 (stereo not drawn)	3.3%
N#CC1=C(N)C(C#N)(C#N)C(c2cccnc2)C2CN(C(=O)OCc3ccccc3)CC=C12 (stereo not drawn)	8.1%
CC(=O)c1cccc(OCc2cc(C(=O)N3C[C@@H](C)O[C@@H](C)C3)no2)c1	4.5%
O=C(Cn1cncn1)N/N=C/c1cccnc1	-13.5%
C/C(=N/NC(=O)CNC(=O)C1COc2ccccc2O1)c1cccc(O)c1 (stereo not drawn)	0.2%
Cc1nc(N2CCC(C)CC2)c2c(C)c(C(=O)Nc3ccc(C)c(F)c3)sc2n1	24.7%
Cc1ccc(Cn2ncc3c(N4CCN(c5ccc(C)cc5)CC4)ncnc32)cc1	1.6%
O=S(=O)(Nc1nc2ccccc2nc1Cl)c1ccc(Cl)cc1	-9.2%

Structure (SMILES)	inhibition
COCCN(CC(=O)NC1CCCCC1)C(=O)/C=C/C(=O)c1ccc(OC)cc1O	15.7%
O=C(CN1C(=O)S/C(=C\C=C\c2ccccc2)C1=O)Nc1ccc(C(=O)O)cc1	-0.2%
Oc1ccc(C2=NN(c3ccccc3)C(c3ccc(F)cc3)C2)cc1 (stereo not drawn)	78.6% (active)
CC1=CC(=O)c2ccccc2C1=O	10.8%
CN1C(=S)N(c2cccnc2)C(=O)/C1=C\c1ccc(N(C)C)cc1	15.6%
Nc1c(C(=O)Nc2nccs2)sc2nc(-c3cccs3)cc(C(F)(F)F)c12	14.2%
O=C(Nc1ccc(C2=NCCN2)cc1)c1ccc(C(=O)Nc2ccc(C3=NCCN3)cc2)c(Cl)c1	101% (active)
Cc1ccc(/C=C(/C#N)C(=O)NC(C)c2ccccc2)o1 (stereo not drawn)	-7.7%
O=C(CCC1N=C2c3ccccc3N=C(SCC(=O)NCC3CCCO3)N2C1=O)NCc1ccc(F)cc1 (stereo not drawn)	-0.5%
N#C/C(=C\c1ccc(N2CCOCC2)o1)c1nc2ccccc2[nH]1	26.1%
CCOC(=O)CC1C(=O)NCCN1C1CCCC1 (stereo not drawn)	9.7%
COc1ccc2c(c1)c(/C=C/c1cc[n+](C)cc1)cn2C	48.7%
Cn1cc(/C=C/C(=O)N2CCCC(C(=O)c3ccc(C(C)(C)C)cc3)C2)cn1 (stereo not drawn)	-6.4%
Cc1ccc(C2(COC(=O)C(C)C)CO2)c(OC(=O)C(C)C)c1 (stereo not drawn)	10.9%
O=C1CN(C(=O)N[C@@H](Cc2ccccc2)C(=O)N[C@@H](Cc2ccccc2)C(=O)O)c2ccccc2N1	6.4%
C[N+]1=C(/C=C/Nc2ccccc2Cl)C(C)(C)c2ccccc21	6.8%
COc1cc(C(=O)Nc2ccc(C(N)=O)cc2)c([N+](=O)[O-])cc1OC	3%
COC(=O)c1cnn(-c2ccccc2)c1/C=N/NC(=S)Nc1ccc(Cl)cc1	-10.9%
O=C(CCN1C(=O)S/C(=C/c2ccccc2)C1=O)Nc1ccc(C(=O)O)c(O)c1	13.4%
CCOc1ccccc1/C=N/NC(=O)Cc1csc(Nc2cccc(C(F)(F)F)c2)n1	20%
O=C(CSc1nnc(-c2ccc(F)cc2)o1)c1ccc2c(c1)OCCO2	11.5%
CCOc1ccccc1/C=N/NC(=O)c1c(C)nc2ccc(Br)cn12	10.2%
COCC(C)NC(=S)Nc1ccccc1[N+](=O)[O-] (stereo not drawn)	-3.3%
